Screening results: PubChem BioAssay, several laboratories
Shown are actives, neighbours in structure and some others; about 1% of the full set was active somewhere.
Cdc25B inh – inhibitors of human Cdc25B phosphatase; recombinant Cdc25B, OMFP fluorescence Ex485/Em525; 65,000 tested, 0.1% active; P30305; inhibition, %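 (compounds tested at 10 µM final in the well)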; AID 368; in the data active = inhibition above about 50%
Target sequence (P30305 whole entry, looked up): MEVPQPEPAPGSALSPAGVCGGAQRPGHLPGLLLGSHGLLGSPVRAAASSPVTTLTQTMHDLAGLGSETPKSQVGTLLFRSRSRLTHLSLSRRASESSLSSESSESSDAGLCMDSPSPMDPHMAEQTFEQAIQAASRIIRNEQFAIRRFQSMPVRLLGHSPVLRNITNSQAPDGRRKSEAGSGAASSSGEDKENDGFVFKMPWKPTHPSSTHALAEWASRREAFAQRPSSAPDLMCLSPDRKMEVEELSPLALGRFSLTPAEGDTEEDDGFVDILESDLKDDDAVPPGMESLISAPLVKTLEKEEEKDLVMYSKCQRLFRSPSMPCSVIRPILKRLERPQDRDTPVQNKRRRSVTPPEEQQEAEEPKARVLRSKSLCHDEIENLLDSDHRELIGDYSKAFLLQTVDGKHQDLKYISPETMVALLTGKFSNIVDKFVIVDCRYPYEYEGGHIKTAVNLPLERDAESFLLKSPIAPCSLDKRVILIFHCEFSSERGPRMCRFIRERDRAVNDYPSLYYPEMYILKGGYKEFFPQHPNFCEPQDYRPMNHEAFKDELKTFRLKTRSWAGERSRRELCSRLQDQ
ROCK2 inh – inhibitors of human Rho kinase 2 | O75116 | purified ROCK2, Kinase-Glo ATP depletion luminescence | inhibition, % at 6 µM | 60,000 tested, 0.35% active | AID 604;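 active = inhibition above the screen-wide mean inhibition plus 3 SD, cut at about 18% in these data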
MKP-1 inh – inhibitors of human MKP-1 phosphatase; P28562; recombinant MKP-1, OMFP hydrolysis fluorescence; inhibition, %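 (compounds tested at a single concentration somewhere between 10 and 100 µM)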; 65,000 tested, 0.15% active; AID 374;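 active = inhibition above about 50%, limit read from the data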
SKBR3 24h inh – SK-BR-3 proliferation inhibitors; SK-BR-3 viability, CellTiter-Glo ATP luminescence, 24 h; active compounds read low; viability, % at 10 µM; 41,000 tested, 0.47% active; AID 847;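 active = viability at or below the median of all test compounds minus 3 SD, in both replicates if run twice, cut at about 45% in these data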
Hsp90 block – displaces geldanamycin probe from tumor Hsp90; P07900; inhibition, % at 30 µM; 64,000 tested, 0.35% active; NCI-N417 lysate Hsp90, Cy3B-geldanamycin FP displacement; AID 429;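 active = inhibition above 50%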
PKA inh – blocks human protein kinase A activity. P17612. PKA Kemptide phosphorylation, Kinase-Glo ATP luminescence. inhibition, % at 6 µM. 65,000 tested, 0.1% active. AID 524;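 active = inhibition above the screen-wide mean inhibition plus 3 SD, cut at about 21% in these data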
Numbers stand for hits; - = inactive; . = not tested or not shown.

SMILES	Cdc25B inh	ROCK2 inh	MKP-1 inh	SKBR3 24h inh	Hsp90 block	PKA inh
Nc1nonc1-n1nncc1-c1ccccc1	-	.	-	-	.	28
O=c1cc(-c2c(F)c(F)c(F)c(F)c2F)oc2c(F)c(F)c(F)c(F)c12	-	.	-	34	.	-
CCOC(=O)N1CCC(Nc2ccc3nnc(-c4ccccc4)n3n2)CC1	-	-	-	.	-	-
CC(C(=O)Oc1ccc2c(c1)OCO2)N1C(=O)c2ccccc2C1=O (stereo unspecified)	-	.	-	36	-	-
COC(=O)C1=C(C)N=C2SCCC(=O)N2C1c1cccs1 (stereo unspecified)	54	-	-	.	-	-
OCCN(CCO)c1nc(N2CCCCC2)c2nc(N(CCO)CCO)nc(N3CCCCC3)c2n1	-	-	-	-	61	-
O=C(Nc1ccc2c(c1)OCO2)c1ccc(Br)s1	-	-	-	-	-	-
CCn1c(CNc2cccc(Cl)c2)nnc1SCc1ccccc1	-	-	-	37	-	-
O=C(Nc1ccc(F)cc1)Nc1ccc(Cl)cn1	-	-	-	-	-	-
Nc1nc(-c2ccco2)nn1C(=O)CCc1ccccc1	-	-	-	-	-	-
CC(C)CCN(C)C1CCN(S(=O)(=O)c2cccc(C(F)(F)F)c2)CC1	-	-	-	.	-	-
COC(=O)CCn1nnc(-c2ccc(C)cc2)n1	-	-	-	-	-	-
O=C(c1ccc2ccccc2c1)N1CCN(c2ccc(O)cc2)CC1	-	-	-	.	92	-
Nc1nc2ccccc2n1C(=O)CCc1ccccc1	-	146	-	-	-	-
COc1ccc(OC)c(-c2nnc(SCC(=O)NC3CCCCC3)o2)c1	-	-	-	.	-	-
Cc1ccc(S(=O)(=O)NCCc2ccncc2)cc1	-	-	-	.	-	-
Cc1ccc(S(=O)(=O)NCCCOC(=O)Nc2ccncc2)cc1	-	23	-	-	-	-
c1ccc(OCCCc2nc(-c3ccncc3)no2)cc1	-	18	-	-	-	-
O=c1ccc(=O)n2n1CC(O)C2	-	22	-	.	-	-
Cc1ccc(SCc2nc(-c3ccccc3)no2)cc1	-	-	-	-	-	-
Cc1cc(C)n2nc3nc(N4CCCC4)nc(-c4ccccc4)c3c2n1	-	-	-	-	-	-
CN(C)c1nc(N2CCCCC2)nc(N2CCCCC2)n1	-	-	-	.	-	-
Nc1[nH]nc2nc(N3CCCC3)nc(-c3ccccc3)c12	-	.	-	-	-	26
Cn1c(CSc2nnc(SCc3ccccc3)s2)nc2ccccc21	74	-	-	-	-	-
O=CNCC(=O)NC1CCCCCC1	-	-	-	.	-	-
SMILES	Cdc25B inh	ROCK2 inh	MKP-1 inh	SKBR3 24h inh	Hsp90 block	PKA inh
COc1ccc(-c2noc(C3CCCN(C(=O)c4ccccc4OC)C3)n2)cc1OC (stereo unspecified)	-	-	-	-	-	-
O=C(CN1C(=O)C2C3C=CC(C3)C2C1=O)Nc1cccc2c1CCCC2 (stereo unspecified)	-	-	-	-	-	-
CC(C)(C)C(=O)NC1CCN(S(=O)(=O)c2cccc(C(F)(F)F)c2)CC1	-	-	-	23	-	-
Cc1cc(NC(=O)CSc2nc3c(c(=O)n2-c2ccc(Br)cc2)SCC3)no1	-	-	-	40	-	-
CC(=O)Oc1ccc(C(=O)O)cc1OC(C)=O	-	-	-	.	-	-
COc1cc2c(=O)n(Cc3ccco3)c(=O)n(CC(=O)c3cccc(Br)c3)c2cc1OC	-	-	-	42	-	-
Cc1ccc(SCc2nc(-c3ccncc3)no2)cc1	-	24	-	-	-	21
COc1ccc(-n2c(SCC(=O)Nc3cc(C)on3)nc3c(c2=O)SCC3)cc1	-	-	-	.	-	-
CCC1SC2=NCN(c3ccccc3)CN2C1=O (stereo unspecified)	-	-	-	-	-	-
O=C(NCCCn1ccnc1)c1noc2c1CCc1ccccc1-2	-	-	-	-	63	-
c1ccc(SCc2nc(-c3ccncc3)no2)cc1	-	-	74	-	-	-
Cc1occc1C(=O)NC(C)C1CCCO1 (stereo unspecified)	-	-	-	-	-	-
Fc1ccccc1Cn1nnc2c(-n3ccnc3)ncnc21	-	27	-	-	-	24
CCOc1ccc2nc(N3CCOCC3)nc(C)c2c1	-	-	-	-	-	-
CCOCCCNC(=O)C(NC(=O)c1ccc(=O)[nH]c1)c1ccccc1 (stereo unspecified)	-	.	-	.	-	-
